# Screening results deposited in PubChem BioAssay by National Center for Advancing Translational Sciences (NCATS).
# Lassa entry inh = Lassa virus entry inhibition. Lassa virus pseudotype entry inhibition, cell reporter. 300,000 compounds, 1.2% hits. Potency, µM (doses to about 37.9 µM), most hits filed as inhibitors; calls by dose curve; tested in HEK293 cells; further: nearly all actives have a fitted effect of over 50% in size
# HCMV antiviral = inhibitors of human cytomegalovirus; activity change, negative = inhibition, % at 57.5 µM; HFF cells, HCMV-luciferase reporter, 72 h; hits give low values; 410,000 compounds, 4.5% hits; in the data active means activity change below about -60%; inconclusive means no clear call, values can overlap the other calls; inactive means above about -39%
#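 Steps: HFFs plated, 16 h 37C; compounds added; HCMV-luciferase added to MOI 1 PFU/cell; 72 h 37C; OneGlo reagent, 5 min room temperature; luminescence read, normalized to controls.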
# MARV entry inh = blocks Marburg virus binding to or entry into cells | Marburg virus pseudotyped entry inhibition, cell reporter | Potency, µM (highest dose often 37.8 µM), actives largely listed as inhibitors | 300,000 compounds, 1.8% hits; calls by dose curve; tested in HEK293 cells
# Pf growth 96h = P. falciparum growth inhibition at 96 hours; AID 504834; P. falciparum luciferase reporter growth, 96 h; Potency, µM (top dose mostly 28.7 µM), hits mostly inhibitors; 320,000 compounds, 6.9% hits
#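 Erythrocytes infected with luciferase-expressing P. falciparum were dispensed at 2% hematocrit and 0.05% parasitemia (final), then incubated with compounds 96 hours at 37 C in 5% CO2. Luminescence after detection reagent addition reported growth.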
# Pf growth 48h = inhibits P. falciparum growth in the first generation, 48 h; P. falciparum luciferase growth in erythrocytes, 48 h; AID 504832; Potency, µM (titrated, usually from 28.7 µM), most hits filed as inhibitors; 310,000 compounds, 5.9% hits
#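 Luciferase-expressing parasites in RBCs, 2% Hct / 0.1% parasitemia final; RPMI 1640 + 0.5% Albumax; 37 C, 5% CO2, one generation; luminescence read-out, lower signal = inhibition.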
# HCV inh = HCV inhibition | Huh7.5.1 HCVcc-Cre infection, luciferase reporter, 44 h | Potency, µM (series often up to 41.8 µM), hits mostly inhibitors | 340,000 compounds, 3.4% hits
#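 Luciferase read-out (15 sec integration) after a 15 min room-temperature substrate step quantifies HCVcc-Cre infection. Cells, 1,000 per well, had compound added 4 h post-plating, then virus at ~0.5 moi, and were cultured 44 h.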
# Hits are given with their value; i = inactive; ? = inconclusive; nt = not tested or not shown; [ ] = remark or other dose. Most compounds without a hit are left out; they make up all but 14% or so of the library. Unless noted, the call rests on the fitted dose curve; in most records, active means well fitted inhibition curve with a large enough effect; inconclusive means small, poorly fitted or top-dose-only effect, or another doubt; inactive means no such curve, though single readings can be large or run the other way.
SMILES,Lassa entry inh,HCMV antiviral,MARV entry inh,Pf growth 96h,Pf growth 48h,HCV inh
C=CCn1cc(C(=O)c2cc(Br)ccc2O)cc(C#N)c1=O,i,?,i,?,?,i
CC1CCCCC1NC(=O)c1cccc(S(=O)(=O)N2CCN(Cc3ccccc3)CC2)c1 (stereo not drawn),?,i,?,14.7µM,16.5µM,?
CCOc1ccc(-n2ccnc(SCC(=O)Nc3cccc(OC)c3)c2=O)cc1,i,i,?,?,i,?
CCOC(=O)C1=CN(Cc2cccc(F)c2)S(=O)(=O)NC1c1cccc(OC)c1 (stereo not drawn),nt,i,nt,nt,nt,i
CC(=O)c1sc2nc(=O)c(C)nn2c1C,i,i,i,3.7µM,i,i
CCOC(=O)C1=C(COC(=O)/C=C/c2cccc(OC)c2)NC(=O)NC1C (stereo not drawn),i,i,i,i,i,nt
Cc1c(Cl)cccc1NC(=O)N1CCN(Cc2cc(=O)n3nc(-c4ccccc4F)sc3n2)CC1,i,i,nt,nt,nt,nt
CCN(CC(=O)Nc1ccc(S(=O)(=O)N2CCCC2)cc1)Cc1ccccc1,i,i,?,?,13.1µM,i
Cc1ccccc1NC(=O)CSc1nnc(-c2cccc(Cl)c2)o1,i,i,?,nt,nt,nt
COc1ccc2[nH]c(C)c(CCNC(=S)Nc3cc(C)cc(C)c3)c2c1,i,?,i,i,?,i[8.37 µM]
O=C(Nc1cc(S(=O)(=O)N2CCCCC2)ccc1N1CCCCC1)C1CC1,nt,-61,nt,?,10µM,i
CCOc1ccccc1-n1cc2c(c1-c1ccc(OC)cc1)c(=O)n(C)c(=O)n2C,i,i,i,nt,nt,nt
Cc1cccc(N(C)C(=O)c2cnn(-c3ccccc3)c2C)c1,nt,i,nt,i,i,i
COC(=O)CSc1ncnc2scc(-c3ccccc3)c12,i,i,i,i,i,i
COc1ccc2[nH]c(C)c(CCN(Cc3cccs3)C(=S)Nc3ccc(F)cc3)c2c1,nt,nt,nt,2.3µM,1.7µM,11µM
COc1ccccc1C(=O)Nc1ccccc1SC(=O)c1ccccc1OC,nt,?,nt,i,i[0.00184 µM],i
O=C(NCCc1ccc(Cl)cc1)c1ccc2c(c1)N(Cc1ccc(F)cc1Cl)C(=O)CS2,?,-64,i,nt,nt,nt
COc1ccc(OC[C@@H]2CC3[C@@H](CC[C@@H](C)[C@H]3c3ccc(Br)cc3)C(=O)O2)cc1 (stereo partly drawn),?,nt,i,nt,nt,nt
CCc1cc(-c2nnn(-c3cc(C(C)C)ccc3C)c2CC)ccc1-c1cn(CCc2c[nH]c3ccccc23)nn1,nt,i,nt,nt,nt,nt
CCOC(=O)C1CCN(C(=O)c2ccccc2)C(CC)C1=O (stereo not drawn),i,i,i,nt,nt,i
Cc1cccc(C(C)(C)C)c1OCCCCN1CCCC1,?,i,?,9.28µM,nt,?
O=C(N/N=C/c1ccc2c(c1)OCO2)C(=O)Nc1ccccc1Cl,nt,i,nt,i,i,i
C/C(=N\NC(=O)c1ccc([N+](=O)[O-])cc1)c1c(O)cc(C)oc1=O,i,i,i,i,i,i
Cc1c(C(=O)N(C)Cc2ccccc2)sc2nc(-c3ccc(F)cc3)cn12,?,-82,nt,nt,nt,nt
CCOc1ccc(C(=O)/C=C/c2ccc(SC)cc2)cc1,i,i,i,?,i,?
SMILES,Lassa entry inh,HCMV antiviral,MARV entry inh,Pf growth 96h,Pf growth 48h,HCV inh
O=C(C[n+]1cc(-c2ccc(F)cc2)n2c1CCC2)Nc1nc(-c2ccc(F)cc2)cs1,i,i,i,?,?,?
CC(=O)N1CCc2cc(S(=O)(=O)N3CCc4ccccc43)ccc21,?,-67.9,?,?,i,?
COC(=O)C1Cc2ccccc2CN1S(=O)(=O)c1ccc(F)cc1 (stereo not drawn),i,i,i,1.3µM,i,i
CCCCCn1c(=N)n(CC(O)COc2ccccc2OC)c2ccccc21 (stereo not drawn),?,i,?,?,4.7µM,11µM
CC(CN1CCNCC1)(NS(=O)(=O)c1ccccc1)c1ccccc1 (stereo not drawn),i,i,11.2µM,nt,i,?
O=C1c2cccc(OCC(=O)N3CCCc4ccccc43)c2CCN1Cc1ccc(F)cc1,?,i,?,10.4µM,?,?
Cc1nc2ccn(Cc3ccco3)c(=O)c2cc1C(=O)NCc1ccccc1F,?,-64,nt,nt,nt,nt
COc1cccc(-n2cc(CN(C)Cc3nc(Cc4cccc(F)c4)no3)cn2)c1,?,i,i,?,i,i
Oc1ccc(C[C@H]2CN([C@@H](Cc3ccc(O)cc3)CN3CCC[C@@H]3CN3C(=S)NC[C@@H]3Cc3ccccc3)C(=S)N2CC2CCCCCC2)cc1,nt,-97,nt,nt,nt,nt
Oc1ccc(N2CCN(Cc3ccc(OCCCN4CCCCC4)cc3)CC2)cc1,i,i,12.6µM,?,i[5.75 µM],i
COc1ccc(-c2nnc(-c3ccc(Br)o3)o2)cc1OC,i,-107.1,i,?,i,i
CC1(C)Cc2c(c(N3CCCC3)nc3sc4c(N5CCNCC5)ncnc4c23)CO1,nt,nt,nt,?,?,14µM
Cc1cc(NS(=O)(=O)c2ccc(NC(=O)COc3ccccc3Br)cc2)no1,i,i,i,nt,nt,nt
COc1ccc(C(=O)Nc2cccc(-c3nc4ncccc4o3)c2C)cc1OC,i,i,i,3.7µM,i,i
CC12C(=O)N(c3ccc(C(=O)N4CCOCC4)cc3)C(=O)C1C1c3ccccc3C2c2ccccc21 (stereo not drawn),i,-101,i,i,i,i
Cc1ccn2c(=O)nc(SCC(=O)c3ccccc3)nc2c1,?,i,i,i,i,i[8.37 µM]
CCCNC(=O)CS(=O)Cc1nc(-c2ccc(OC)cc2)oc1C (stereo not drawn),nt,?,nt,14.7µM,nt,i
CCC(C(=O)N1CCC(N2CCCCC2)CC1)n1nc(C)c2sc3ccccc3c2c1=O (stereo not drawn),nt,i,nt,i,?,i
CC(C)c1nn2c(=O)cc(COC(=O)c3cccc(NC(=O)COc4ccc(F)cc4)c3)nc2s1,i,i,nt,nt,nt,nt
Cc1nc2ccc(NC(=O)c3cccc(S(=O)(=O)N4CC(C)OC(C)C4)c3)cc2s1 (stereo not drawn),?,i,i,8.28µM,nt,2.82µM
NNC(=O)c1cc2c(s1)-c1cc(Cl)ccc1SC2,?,i,i,i,9.3µM,i
COc1ccc(C(=O)Nc2cc(C(F)(F)F)ccc2-n2cnc3ccccc32)cc1,i,-72.8,?,?,?,i
CCCc1nc2ccc(Cl)cn2c1Cc1ccc(C)cc1,nt,i,nt,nt,nt,nt
CCNC(=O)C1(C)CCCN(C(=O)c2cc(C)nn2C(C)(C)C)C1 (stereo not drawn),nt,i,nt,nt,nt,nt
COc1cccc(-c2cc3c(Nc4cccc(NS(C)(=O)=O)c4)nccc3n2C)c1,nt,i,nt,nt,nt,nt
O=C(C(=Cc1ccc(O)cc1)c1ccccc1)c1ccccc1,nt,i,nt,nt,nt,nt
Cc1cccc(S(=O)(=O)NC(=O)C2(C)CCN2C(=O)C/C=C/c2ccccc2)c1 (stereo not drawn),nt,i,nt,nt,nt,nt
